High-throughput results: PubChem BioAssay, National Center for Advancing Translational Sciences (NCATS)
Rows were chosen to be rich in hits. Some 8% of all compounds tested hit in one or more screens of this group.
KB-3-1 tox: KB-3-1 parental cell cytotoxicity | KB-3-1 viability, CellTiter-Glo ATP luminescence, 72 h | Potency, µM (titrated, usually from 46.1 µM), actives largely listed as cytotoxic | 400,000 compounds, 1.4% hits; also: % is scaled to controls: 0 for no effect and ±100 for the full control effect; nearly all actives have a fitted effect of over 60% in size
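Viability of parental KB-3-1 cells, measured by CellTiter-Glo luminescence, followed a 72 h incubation at 37 °C with pinned compounds in phenol-red-free DMEM containing 10% FBS.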
MCF10A rerep: induces DNA re-replication in MCF 10a normal breast cells. 350,000 compounds, 2.9% hits. AID 624296. MCF 10A DNA re-replication, Hoechst nuclear intensity, 48 h. Potency, µM (doses to about 46.1 µM), inactives show top-dose activity, positive = re-replication, usual class: activators; also: % of control where 0% means no effect; nearly all actives have a fitted effect of over 50% in size
KB-V1 MDR tox: kills drug-selected multidrug resistant KB-V1 cells; KB-V1 MDR cells viability, CellTiter-Glo, 72 h; Potency, µM (series often up to 46.1 µM), most hits filed as cytotoxic; 400,000 compounds, 3.4% hits; AID 1347076; also: % is scaled to controls: 0 for no effect and ±100 for the full control effect; nearly all actives have a fitted effect of over 60% in size
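Luminescent ATP read-out (CellTiter-Glo, 10 min) measures survival of drug-selected KB-V1 MDR cells after 72 h, 37 degrees C compound exposure. Medium: phenol-red-free DMEM, 10% FBS. Values from fitted concentration-response curves.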
SW480 rerep: inducers of DNA re-replication in SW480 colon cancer cells; SW480 DNA re-replication, Hoechst DNA content imaging, 48 h; Potency, µM (top dose mostly 46.1 µM), without a hit: at the top dose re-replication activation, actives largely listed as activators; 340,000 compounds, 1.8% hits; AID 624297; also: % of control where 0% means no effect; nearly all actives have a fitted effect of over 55% in size
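Image-based read-out: total Hoechst fluorescence of nuclei (405 nm excitation, 500-530 nm emission), with hits raising the fraction of high-intensity nuclei. SW480 colon cells incubated 48 hr with compounds at 37 C.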
HT1080-NT tox: kills 2HG-producing HT-1080-NT fibrosarcoma cells. 360,000 compounds, 1.6% hits. AID 686970. HT-1080-NT fibrosarcoma viability, CellTiter-Glo ATP luminescence, 48 h. Potency, µM (titrated, usually from 46.1 µM), for inactives: top-dose activity, negative = less viability, hits mostly cytotoxic;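 also: NT is the 2HG producing partner of a matched IDH1 knockdown line; 0% = DMSO-treated cells and -100% = media-only wells without cells; nearly all actives have a fitted effect of over 55% in size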
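Luminescent CellTiter-Glo readout after 48 hours of compound exposure at 37 degrees C defined viability of HT-1080-NT cells. Activity was normalized to DMSO wells and cell-free media wells; concentration-response curves were fitted and assigned curve classes.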
HT1080 IDH1KD tx: toxicity to HT-1080 IDH1 knockdown cells (counter line) | HT-1080 IDH1 knockdown viability, ATP luminescence, 48 h | 360,000 compounds, 2% hits | Potency, µM (highest dose often 46.1 µM), for inactives: at the top dose activity, negative = toxicity, usual class: cytotoxic | AID 686971;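 also: 0% = DMSO wells and -100% = cell-free medium wells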
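Knockdown cells (IDH1KD HT-1080) received compounds 2 h after plating at 750 cells/well and were kept 48 h at 37 °C in 5% FBS RPMI. A CellTiter-Glo luminescence read gave % activity for curve fitting.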
Numbers without * were called inactive; i = inactive; ? = inconclusive; . = no result given; [ ] = remark or other dose. Calls follow the shape of the dose curve; as a rule, active = well fitted curve in the direction sought with a large enough effect; inconclusive = small, poorly fitted or top-dose-only effect, or another doubt; inactive = no such curve, though single readings can be large; an effect the other way counts as inactive or inconclusive. Potency is read from the fitted curve at half-maximal effect.

SMILES	KB-3-1 tox	MCF10A rerep	KB-V1 MDR tox	SW480 rerep	HT1080-NT tox	HT1080 IDH1KD tx
CN1CCN(c2ccc(-c3cc(NC=O)c4ncc(-c5ccccc5)n4c3)cc2)CC1	i	.	23µM*	.	?	?
CCOCCn1c(SCc2ccccc2)nc2c1c(=O)[nH]c(=O)n2C	i	-2%	i	-3%	0%	-9%
CC1(C)Oc2ccc(C(=O)N3CCCC3)cc2N(CC(=O)NCc2ccccc2)C1=O	i	-8%	i	-2%	-2%	4%
Cc1ccccc1NC(=O)Cc1nc(COC(=O)c2nccnc2N)cs1	i	.	i	.	-1%	1%
Cn1c(=O)c(NC2CCCCC2)c2c3c(cccc31)C(=O)c1ccccc1-2	i	3.7µM*	i	23µM*	5%	12%
COc1ccc(-c2ccccc2)cc1NCc1ccc(OC)c(OC)c1	i	11%	16µM*	-7%	10%	7%
O=C1Cc2c([nH]c3ccc(Br)cc23)-c2ccccc2N1	?	4.1µM*	?	26%	-24%	?
CC12CCC3c4ccc(O)cc4CCC3C1CC(=NO)C2O (configuration not stated)	i	3%	i	-3%	0%	-6%
CCC(O)(c1ccc(OC)cc1)C(CN1CCOCC1)c1ccccc1 (configuration not stated)	i	?	i	-61%	4%	-2%
CCOC(=O)COc1cccc2c(=O)n(CC(N)=O)ccc12	i	0%	i	-7%	7%	4%
CN1CCN(C2CN(Cc3cn(Cc4ccccc4F)nn3)S(=O)(=O)C2)CC1 (configuration not stated)	i	.	i	.	25%	13%
CC(Nc1nc(-c2ccccc2O)nc2ccccc12)c1ccccc1 (configuration not stated)	i	21µM*	i	?	?	?
CN(NS(=O)(=O)c1ccccc1)c1nc2ccccc2nc1C(F)(F)F	i	?	i	2%	-9%	-6%
Cn1c(CCN2CCOCC2)nc2cc(NC(=O)COc3ccccc3)ccc21	i	2%	i	-6%	23%	12%
O=C(NCCc1ccccc1)C(c1cccs1)N(C(=O)CCl)c1ccc(Cl)cc1 (configuration not stated)	?	12µM*	?	10µM*	3.7µM*	1.6µM*
CCOc1ccc(OCC)c(NC(=O)c2nnn(CC(=O)Nc3cc(C)cc(C)c3)c2N)c1	i	18µM*	i	?	?	21µM*
COc1cc(Cl)ccc1OC1(C)CCN(Cc2ccc(-c3ccccn3)cc2)C1 (configuration not stated)	i	.	i	.	16µM*	?
COc1ccc(-c2noc(CCC(=O)NCCCN3CCN(c4ccccc4F)CC3)n2)cc1	i	23%	i	-8%	-1%	-9%
O=[N+]([O-])c1cc(C(F)(F)F)ccc1NCCc1c[nH]c2ccc(O)cc12	i	-8%	i	13%	13µM*	13µM*
C=CCn1c2ccccc2c(=O)c2cc(C#CC3(O)CCCCC3)ccc21	?	?	i	9.2µM*	?	-27%
CCC(=O)c1ccccc1OCCCN1C(=O)NC(C)(C)C1=O	i	5%	?	8%	5%	-3%
O=C(COc1ccccc1[N+](=O)[O-])N/N=C/c1ccccn1	i	-13%	i	2%	-4%	-2%
CCCCn1c(CNC(=O)C23CC4CC(CC(C4)C2)C3)nnc1SCC(=O)Nc1nnc(C)s1	i	-23%	i	14%	-3%	1%
CCOc1ccccc1NC(=O)/C(C#N)=C/c1c(C)nn(-c2ccc(F)cc2)c1Cl	i	?	i	-3%	-7%	-6%
OC(COC(c1ccccc1)c1ccccc1)CN1CCc2ccccc2C1 (configuration not stated)	i	?	?	29%	-30%	?
CC1C/C(=C\c2cccnc2)C(=O)/C(=C/c2cccnc2)C1 (configuration not stated)	?	?	?	?	?	2.9µM*
O=C(NC1CC1)c1ccc(S(=O)(=O)NCC2CCCCC2)cc1	i	5.8µM*	i	0%	3%	10%[9.24 µM]
CCOc1ccc(N(CC(=O)Nc2ccccc2OC)S(=O)(=O)c2ccccc2)cc1	4.6µM*	?	1µM*	2.3µM*	2.1µM*	1.6µM*
